From PubChem BioAssay (NCI)
Where “and” joins values, the source holds several entries; their conditions need not be identical. Identical values can stand only once. About 79,000 compounds went through this panel and 15% of them were active in at least one assay; those are over-represented in the sample as a whole. Calls of active or inactive are those of the source. Cut-off read from the data, not from the text of the source: active = growth inhibition above about 70%; inactive = the rest.

How the values were obtained:
[1] = NCI Yeast Anticancer Drug Screen. Data for the rad50 strain (AID 155);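 note: 0% = growth of vehicle-only cultures of the same strain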; conditions: S. cerevisiae rad50 strain growth inhibition; at 50.0 µM; active compounds read high
Method in brief: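 Readout: growth inhibition relative to vehicle-treated cultures. Compound exposure was carried out in a genetically defined yeast strain deficient in DNA damage repair.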

[2] = NCI Yeast Anticancer Drug Screen. Data for the mec2-1 strain (AID 157); conditions: S. cerevisiae mec2-1 strain, at 50.0 µM, active compounds read high
Method in brief: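 Growth inhibition is read against vehicle-treated controls after compound exposure of the mec2-1 yeast strain, which is defective in DNA damage repair or cell cycle control.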

[3] = NCI Yeast Anticancer Drug Screen. Data for the sgs1 mgt1 strain (AID 161);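 note: 0% = growth of cultures given vehicle only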; conditions: S. cerevisiae sgs1 mgt1 strain, at 50.0 µM, active compounds read high
Method in brief: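 Growth of a repair-deficient yeast mutant was monitored after compound treatment and expressed as inhibition relative to vehicle-treated cultures.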

[4] = NCI Yeast Anticancer Drug Screen. Data for the cln2 rad14 strain (AID 165);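 note: 0% = growth equal to vehicle treated cultures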; conditions: S. cerevisiae cln2 rad14 strain, at 50.0 µM, active compounds read high
Method in brief: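 Growth inhibition, relative to vehicle-treated controls, is the read-out. The test organism is a yeast strain with defined genetic alterations, cln2 rad14.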

[5] = NCI Yeast Anticancer Drug Screen. Data for the bub3 strain (AID 167); conditions: S. cerevisiae bub3 mutant strain, at 50.0 µM, active compounds read high
Method in brief: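 Readout: yeast growth inhibition, expressed relative to vehicle-only wells. The test organism is a mutant strain from a panel with lesions in DNA repair or checkpoint genes.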

[6] = NCI Yeast Anticancer Drug Screen. Data for the mlh1 rad18 strain (AID 175); conditions: S. cerevisiae mlh1 rad18 strain growth inhibition; at 50.0 µM; active compounds read high
Method in brief: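 Cells of a genetically altered yeast strain, deficient in DNA damage repair, were treated with compound. Their growth was then compared with that of vehicle-treated cultures to give inhibition.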

Measured: growth inhibition

C=CC[NH-].C=CC[NH-].CC(=O)CC(C)=O.CC(=O)CC(C)=O.[Ni+2]
inactive: [1] -2.65% | [2] -6.75% | [3] -7.4% | [4] -9.35% | [5] -1.1% | [6] -3.35%

COc1ccc(C2=CC3=CCC4C(CCC5(C)C(O)CCC45)C3(C)CC2)s1 (stereo unspecified)
inactive: [1] 19.2% | [2] 11.7% | [3] 29.6% | [4] -0.6% | [5] -0.1% | [6] 26.1%

CC1c2[nH]c3ccccc3c2CCN1C (stereo unspecified)
inactive: [1] 4.2% | [2] -21.7% | [3] 7.8% | [4] 13.5% | [5] -6.95% | [6] 12.3%

CN(N=O)C(=O)NC1CCCCC1
inactive: [1] -18.6% | [2] -0.25% | [3] -1.25% | [4] -4.45% | [5] -1.95% | [6] 13.8%

CC(NCCO)C(O)c1ccccc1 (stereo unspecified)
inactive: [1] -23.9% | [2] -42.5% | [3] -2.25% | [4] 8.5% | [5] -21.2% | [6] -16.6%

CCOC(=O)C1OC(C2(C)OC3(OC4(C=CC3O)OC(C(C)C(=O)C(C)C(O)C(C)CC(C)c3c(Cl)cc(C)c(O)c3C(=O)O)C(C)CC4C)C(C)C2OC)CC1O (stereo unspecified)
inactive: [1] -12.7% | [2] -27% | [3] -6.95% | [4] 22.9% | [5] 5.9% | [6] 5.75%

COC(=O)Cc1ccccc1
inactive: [1] -4.4% | [2] 15.1% | [3] -31.8% | [4] 5.9% | [5] -50.5% | [6] -19.5%

C[P+](CCl)(CCl)CCl
inactive: [1] 5.45% | [2] -6.45% | [3] -11.7% | [4] -7.3% | [5] -7.6% | [6] -10%

O=C1CC(c2ccccc2)n2cccc21 (stereo unspecified)
inactive: [1] 8.1% | [2] 2.2% | [3] 4.85% | [4] 24.8% | [5] -8.95% | [6] -27.8%

CCCCCCCCCCCOP(=O)(OCC)OCC
active: [1] 99.5% | [2] 99.8% | [3] 99.8% | [4] 99.5% | [5] 99.7% | [6] 99.7%

OC1(CN2CCCCC2)N=C(c2ccccc2)c2ccsc2-n2cccc21 (stereo unspecified)
inactive: [1] -19.6% | [2] -22.6% | [3] -25.2% | [4] 22.2% | [5] -11.5% | [6] -3%

O=S(=O)(c1ccc(O)cc1)c1ccc(O)cc1
inactive: [1] -5.25% and 0.75% | [2] -2.8% and -7.6% | [3] -3.75% and -4.95% | [4] -11.7% and -36.2% | [5] 1.85% and -8.15% | [6] 2.55% and -4.05%

O=[N+]([O-])C(CO)C(CO)[N+](=O)[O-] (stereo unspecified)
inactive: [1] -5.95% | [2] -12.4% | [3] -1% | [4] -20.8% | [5] -13% | [6] -17.6%

CN(C)CCC(O)c1c[nH]c2ccccc12 (stereo unspecified)
inactive: [1] 6% | [2] 1% | [3] -4.1% | [4] -5.15% | [5] 1.15% | [6] 1.15%

COc1cccc(C(O)CN(C)C)c1OC (stereo unspecified)
inactive: [1] 7.05% | [2] -6.65% | [3] 11.2% | [4] 30.2% | [5] -9.85% | [6] 9.95%

[CH3][Sb]([CH3])([CH3])([O]C(=O)C(Cl)Cl)[O]C(=O)C(Cl)Cl
inactive: [1] 10.1% | [2] -7.15% | [3] 15.3% | [4] -22.6% | [5] -1.7% | [6] 2.9%

O=[N+]([O-])c1ncc[nH]1
inactive: [1] 6.75% | [2] -19.7% | [3] 11.6% | [4] 3.1% | [5] 8.2% | [6] 14.9%

CC12CC3CC(C1)CC(N=[N+]=[N-])(C3)C2
inactive: [1] -16.4% | [2] -1.3% | [3] -2.65% | [4] 1.3% | [5] -0.95% | [6] -2.6%

OCC1C(/C=C/c2ccoc2)ON2CCCC12 (stereo unspecified)
inactive: [1] -16.6% | [2] -0.5% | [3] -8.05% | [4] 26.6% | [5] 18.1% | [6] -27.6%

CN(C)C(=O)C1(c2ccccc2)CCNCC1
inactive: [1] 19.4% | [2] -1.7% | [3] 3.25% | [4] 1% | [5] 1.2% | [6] -4.2%

COc1c2c(nc3ccccc13)-c1cc3c(c(=O)n1C2)COC(=O)C3(O)CC(=O)N1CCOCC1 (stereo unspecified)
inactive: [1] 9.5% | [2] -4.25% | [3] 0.2% | [4] 52.5% | [5] -6.5% | [6] 6.35%

CC(=O)OCC12CCC(C)=CC1OC1C(N(C)C)C(O)C2(C)C12CO2 (stereo unspecified)
inactive: [1] 33.1% | [2] 49.6% | [3] 16.5% | [4] 39.1% | [5] 18.4% | [6] -16.9%

CCOP(=O)(OCC)Oc1cc(C)c(SC)c(C)c1
inactive: [1] -6.45% | [2] -24.4% | [3] -0.6% | [4] 9.25% | [5] 19% | [6] -16.8%

CCOP(=O)(OCC)/C(C#N)=C/c1ncc[nH]1
inactive: [1] -36.6% | [2] -23.9% | [3] -48% | [4] 19.7% | [5] 26.2% | [6] -55.4%

CCCCCCCCCCCCCCC[As](=O)(O)CCCCCCCCCCCCCCC
inactive: [1] 21.8% | [2] 0.75% | [3] 11.9% | [4] 8.45% | [5] 6.75% | [6] 12.9%

O=C(O)CN1C(=O)CN=C(c2ccccn2)c2cc(Cl)ccc21
inactive: [1] -5.45% | [2] -8.6% | [3] -23.8% | [4] -50.6% | [5] -15.3% | [6] -17%

COCC1OC(OC2C3=C(C(C)C)CCC3(C)/C=C3\C(CCC3(O)COC)C(C)C2O)C(O)C2OC3OC12OC3(C)C1CO1 (stereo unspecified)
inactive: [1] 28.1% | [2] 7.75% | [3] 21% | [4] 35.2% | [5] 31.6% | [6] -78%

CCN1CCC(OC(=O)c2ccccc2)(c2nccc3ccccc23)CC1
inactive: [1] -5.85% | [2] 0.95% | [3] 7.05% | [4] 9.05% | [5] 9.75% | [6] 8.9%

NC(=O)Cc1nn[nH]n1
inactive: [1] -16.4% | [2] -13.8% | [3] -27.1% | [4] 5.95% | [5] -7.35% | [6] -21.9%

CN1CCN(C(=O)Cc2c[nH]c3ccccc23)CC1
inactive: [1] -1.25% | [2] 11.8% | [3] 2.9% | [4] -20.3% | [5] 9.35% | [6] 15.7%

CC(=O)C1(c2ccccc2)CCCN(C)CC1 (stereo unspecified)
inactive: [1] -7.8% | [2] -8.95% | [3] 8.2% | [4] 1.35% | [5] 3.45% | [6] -3.45%

COP(=O)(OC)N1CCCCC1
inactive: [1] 29% | [2] 20.4% | [3] 12.7% | [4] 12.4% | [5] 22% | [6] 27.6%

O=C(O)CP(=O)(O)O
inactive: [1] -19% and 6.2% | [2] -8.25% and 10% | [3] -21.1% and 1.75% | [4] -2.2% and -19.4% | [5] -27.1% and 5.75% | [6] 1.2% and -2.65%

O=C(O)C(O)C(O)C(O)C(O)C(O)C(O)CO (stereo unspecified)
inactive: [1] -18.1% | [2] -6.95% | [3] -33.4% | [4] -73.5% | [5] 3% | [6] 2.95%

O=C1NC(=O)C2(O)NC(=O)NC2(O)N1 (stereo unspecified)
inactive: [1] -27.1% | [2] -9.5% | [3] 3.15% | [4] -10.8% | [5] -22.4% | [6] 18.1%

CCN1C(=O)C(=Cc2ccc(-c3ccccc3)cc2)C(=O)N(CC)C1=S
inactive: [1] 32.4% | [2] -5.5% | [3] 23.1% | [4] 16.9% | [5] 15.4% | [6] 20.4%

CC(COC(=O)NCc1ccc(Cl)cc1Cl)OC(N)=O (stereo unspecified)
inactive: [1] 2.6% | [2] 0.35% | [3] 4.25% | [4] -12.8% | [5] -5% | [6] -8.65%

COc1ccc([N+](=O)[O-])cc1N=Cc1ccc(N(CCCl)CCCl)cc1C
inactive: [1] 43% | [2] 13.3% | [3] 52.2% | [4] 18.6% | [5] 3.5% | [6] 17.1%

CN1C2CCC1CC(=O)C2
inactive: [1] -14.6% | [2] -48.2% | [3] -32.6% | [4] -8.35% | [5] -29.9% | [6] -27.4%

CCCCC(CC)C(O)P(=O)(OCC)OCC (stereo unspecified)
inactive: [1] -0.55% | [2] 19% | [3] -2.3% | [4] -21.9% | [5] 23.7% | [6] 9.9%

Cc1nc([N+](=O)[O-])c([N+](=O)[O-])n1CC(O)CCl (stereo unspecified)
inactive: [1] 3.85% | [2] -12.4% | [3] 4.2% | [4] 14.9% | [5] -28.1% | [6] 20.4%
